High-throughput results from PubChem.
This is a sample that favours compounds with a hit; in the whole collection about 3.1% have one here.
Peg3 prom inh: Peg3 promoter activity inhibition; HeLa PEG-Prom luciferase reporter, luminescence, overnight; inhibition, % at 20 µM; 1.7% of 360,000 active; AID 588405;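 active = inhibition of at least 50% at 20 µM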
HIF-2a block: inhibitors of HIF-2a; 786-0 RCC cells HIF-2a reporter, luciferase luminescence, overnight; inhibition, % at 18.8 µM; 0.72% of 360,000 active; AID 624352;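 active = inhibition of the luminescence signal of 40% or more relative to plate controls, in a single-dose primary screen at 18.75 µM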
KKLEB tox: reduces viability of KKLEB cystic fibrosis airway cells. 0.36% of 360,000 active. KKLEB CF airway cells viability, ATPlite luminescence, overnight; hits give low values; cells stimulated with P. aeruginosa culture filtrate. activity change (cytotoxicity), % at 5 µM. AID 602141;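 active = corrected activity change at or below -50% at 5 µM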
TRAIL sens C8: sensitizes caspase-8 expressing cells to TRAIL. AID 624354. inhibition (viability loss, TRAIL sensitization), % at 10 µM. 1% of 360,000 active. NB7+C8 cells + TRAIL, ATPlite viability luminescence;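 active = compounds causing at least 50% loss of cell viability in the single-dose screen, relative to plate controls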
CF NFkB inh: cystic fibrosis NF-kB activation inhibition. KKLEB NF-kB-GFP reporter, PAF-induced, GFP fluorescence overnight. 0.86% of 360,000 active. AID 588850. inhibition, % at 5 µM;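 active = at least 50% inhibition at 5 µM, scaled per plate between neutral and stimulator controls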;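 note: PAF is a Pseudomonas aeruginosa culture filtrate used as stimulus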
PPC-1+TRAIL kill: PPC-1 cancer cell killing with TRAIL present | PPC-1 cells + TRAIL, ATPLite viability luminescence | cell killing (% activity), % at 4 µM or 5 µM | 0.41% of 220,000 active | AID 1443;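 active = cell killing above 50% in the first pass at 4 µM, then a duplicate retest at 5 µM averaging 50% or more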
Of the large screens only hits and unclear results are named; the others gave an inactive call.

O=C1NC(=O)C2(CCc3ccccc32)N1 (stereo not drawn)	none
CCc1noc(C)c1C(=O)N1CCC(CCC(=O)Nc2cccc(OC)c2)CC1	none (no result: PPC-1+TRAIL kill)
COc1cc(-c2coc3c(C(=O)NCc4ccc(OC)c(OC)c4)cccc23)ccc1O	Peg3 prom inh 51 (no result: PPC-1+TRAIL kill)
O=C(Nc1ccccc1)c1nc[nH]c1C(=O)Nc1ccccc1F	TRAIL sens C8 50.4 (no result: PPC-1+TRAIL kill)
O=C(NCCN1CCC(n2c(=O)[nH]c3ccccc32)CC1)N1c2ccccc2Sc2ccccc21	none (no result: Peg3 prom inh, KKLEB tox, CF NFkB inh, PPC-1+TRAIL kill)
COc1ccc(C(=O)N/N=C(/C)c2cccc(NC(=O)c3ccccc3F)c2)cc1	TRAIL sens C8 59 (no result: PPC-1+TRAIL kill)
CC(C)(C)C(=O)Nc1ccc(C(=O)COC(=O)c2ccccn2)cc1	none (no result: PPC-1+TRAIL kill)
O=C(N/N=C/c1ccc(F)cc1)c1cc(-c2ccco2)nc2ccccc12	TRAIL sens C8 50
Cc1cccc(NC(=O)C(=O)NNC(=O)c2ccc(C(C)(C)C)cc2)c1	KKLEB tox -61.5, CF NFkB inh 83.8 (no result: PPC-1+TRAIL kill)
COc1cccc(C(NC(C)=O)c2nc(-c3ccccc3)cs2)c1 (stereo not drawn)	none (no result: PPC-1+TRAIL kill)
C[C@H](CCC(=O)NCC(=O)O)[C@H]1CC[C@H]2C3[C@H](O)C[C@@H]4C[C@H](O)CC[C@]4(C)[C@H]3C[C@H](O)[C@]12C (stereo partly drawn)	none (no result: PPC-1+TRAIL kill)
COc1ccccc1NC1=C(N2CCCCC2)C(=O)c2ccccc2C1=O	Peg3 prom inh 64.3, PPC-1+TRAIL kill 71.7
COCCNC(=O)c1onc(CSc2ccccc2F)c1C(=O)O	PPC-1+TRAIL kill 55
Cc1ccc(OCc2nc3ccccc3n2C(C(=O)NC(C)(C)C)c2ccncc2)cc1 (stereo not drawn)	none (no result: Peg3 prom inh, KKLEB tox, CF NFkB inh, PPC-1+TRAIL kill)
Cc1ccccc1CN1[C@@H]2c3ccccc3C[C@@H]2OCCS1(=O)=O	none (no result: PPC-1+TRAIL kill)
C/C(Cl)=C\Cn1c(O)c(N=NC(N)=S)c2cc(Br)ccc21	CF NFkB inh 56.5
OC[C@@H]1CN(Cc2cccs2)C[C@H](n2cnc3c(NCc4ccco4)ncnc32)O1	none (no result: PPC-1+TRAIL kill)
CCc1nc(N)nc(N)c1-c1ccc(N(C)Cc2ccccc2)c([N+](=O)[O-])c1	TRAIL sens C8 70 (no result: PPC-1+TRAIL kill)
COc1ccc2oc(-c3ccccc3)cc(=O)c2c1	TRAIL sens C8 72 (no result: PPC-1+TRAIL kill)
Cc1cc(C)c(O)c(-c2cc(C(=O)Nc3ccc(S(=O)(=O)N4CCOCC4)cc3)[nH]n2)c1	Peg3 prom inh 59
Cc1ccc(-n2c(C)cc(C(=O)COC(=O)c3ccc[nH]c3=O)c2C)cc1	TRAIL sens C8 61
COc1cccc(N2CCN(S(=O)(=O)c3ccc4c(c3)N(C(C)=O)CCO4)CC2)c1	none (no result: PPC-1+TRAIL kill)
O=C(Nc1ccccc1Cl)c1cc(C2CCCCN2C(=O)c2cccs2)on1 (stereo not drawn)	none (no result: PPC-1+TRAIL kill)
CCc1nc2ccc(C(=O)Nc3cccc(OCC(=O)N(C)C)c3)cn2c1N(CCC(C)C)CCN(C)C	none (no result: PPC-1+TRAIL kill)
COc1ccc(C(C(=O)NC2CCCCC2)N(C(=O)CCl)c2cccc(Cl)c2)cc1 (stereo not drawn)	Peg3 prom inh 102, KKLEB tox -76, TRAIL sens C8 96, CF NFkB inh 100, PPC-1+TRAIL kill 59
COc1ccc(NC(=O)N(C)[C@H]2C[C@H]3c4[nH]c5ccc(-c6ccc7c(c6)OCO7)cc5c4CCN3C[C@H]2[C@H](C)O)cc1	Peg3 prom inh 55 (no result: PPC-1+TRAIL kill)
CC(C)Cn1c(N)c(C(=O)COC(=O)C2CC(=O)N(c3ccc4c(c3)OCCO4)C2)c(=O)n(C)c1=O (stereo not drawn)	none (no result: PPC-1+TRAIL kill)
COC(=O)C1=C(C)NC2=C(C(=O)CC(c3cccs3)C2)C1c1ccsc1 (stereo not drawn)	none
O=[N+]([O-])c1cccnc1N/N=C/c1ccccc1O	TRAIL sens C8 51
C/C(=N\N=C(N)N)c1cc(Cl)ccc1Cl	none
Cc1sc2ncnc(Sc3nnnn3-c3ccccc3)c2c1C	Peg3 prom inh 72, KKLEB tox -54, CF NFkB inh 80
COc1ccccc1-c1cc(C(F)(F)F)nc(S(=O)(=O)CCCC(=O)Nc2cccnc2Cl)n1	Peg3 prom inh 110.6, KKLEB tox -54.8, CF NFkB inh 72.5
CCOC(=O)C1CCN(C(=O)CCC2CCCC2)CC1	none (no result: PPC-1+TRAIL kill)
Cc1cc(C(=O)Nc2nc3c(s2)CCCC3)cs1	TRAIL sens C8 58.0
Cc1ccc(/C=C/C(=O)NC2=NCCS2)cc1	TRAIL sens C8 76
O=C(NCc1ccc(F)cc1)c1c2c(nc3ccccc13)CCN(Cc1ccccc1)C2	none
O=C(NC1CCCCC1)C(c1cccnc1)N(C(=O)CCl)c1ccc(F)cc1 (stereo not drawn)	Peg3 prom inh 69, TRAIL sens C8 94
CCN1CCN(CCNC(=O)c2ccc3c(c2)N(Cc2ccc(F)cc2)C(=O)/C(=C/c2ccccc2)S3)CC1	Peg3 prom inh 103, TRAIL sens C8 57
O=Nc1c(O)n(Cc2ccc(Cl)cc2)c2ccccc12	none
O=C(NNCc1ccc(O)cc1)c1ccccc1Cl	none (no result: PPC-1+TRAIL kill)
Cc1csc(N/N=C/c2ccc([N+](=O)[O-])cc2)n1	none (no result: PPC-1+TRAIL kill)
COC(=O)c1ccc(C(=O)NC(=S)Nc2nc3c(s2)CCCC3)cc1	none
COC(=O)c1cccc(NC(=O)/C=C/c2ccc([N+](=O)[O-])cc2)c1	TRAIL sens C8 71
Cc1ccc(NC2=CC(=O)C(=O)c3ccccc32)c(C)c1	CF NFkB inh 77 (no result: PPC-1+TRAIL kill)
COc1ccc(C(=O)N/N=C(\C)c2cccc(NC(=O)c3ccc(F)cc3)c2)c(OC)c1	none (no result: PPC-1+TRAIL kill)
CC(C)c1ccc(NC(=O)Nc2nc(CN)cs2)cc1	none (no result: PPC-1+TRAIL kill)
CCN(CC)CCNC(=O)c1ccc(NC(=O)c2cc(-c3ccco3)nc3ccccc23)cc1	Peg3 prom inh 61 (no result: PPC-1+TRAIL kill)
O=C(O)c1ccc(/C=N/NC(=O)c2cc(-c3cccs3)nc3ccccc23)cc1	Peg3 prom inh 65
Cc1c(C)c2ccc(OCC(=O)Nc3nccs3)cc2oc1=O	TRAIL sens C8 55 (no result: PPC-1+TRAIL kill)
O=C(NC(=S)Nc1ccc(Br)cn1)c1cncc(Br)c1	none
CCOC(=O)Cc1csc(NC(=S)NC(=O)c2cc(OC)c(OC)c(OC)c2)n1	none
CCCCn1c(=O)[nH]c(=O)c2c1nc(-c1ccc(OC)c(Br)c1)n2CC(C)C	Peg3 prom inh 55.4 (no result: PPC-1+TRAIL kill)
O=C([O-])c1ccccc1-[n+]1c(-c2ccccc2)cc(-c2ccccc2)cc1-c1ccccc1	none (no result: PPC-1+TRAIL kill)
O=C(Nc1cccc([N+](=O)[O-])c1)c1ccc2ccccc2c1O	TRAIL sens C8 54.0
CN1CC(=O)N2C(c3ccc(Cl)cc3)c3[nH]c4ccccc4c3C[C@H]2C1=O (stereo partly drawn)	TRAIL sens C8 55 (no result: PPC-1+TRAIL kill)
CCN(CC(=O)Nc1c(F)cccc1F)C(=O)COc1ccc2c(c1)CCC2	none (no result: PPC-1+TRAIL kill)
CCN1CCc2nc(NC(=O)c3ccccc3)sc2C1	TRAIL sens C8 49.5
S=C(Nc1ccc(Br)cc1Cl)N1CCCC1	none (no result: PPC-1+TRAIL kill)
Cc1cc(C)c2c(N)c(C(=O)c3ccccc3)sc2n1	none
CC(NC(=O)COC(=O)C1CCCCC1)c1ccccc1 (stereo not drawn)	none (no result: PPC-1+TRAIL kill)
Cc1ccccc1CN1C(=O)/C(=C\c2ccc(C(=O)NCCN3CCOCC3)cc2)Sc2ccccc21	Peg3 prom inh 57 (no result: PPC-1+TRAIL kill)
Cc1ccc(NC(=O)c2cnc(N3CCN(c4ccccn4)CC3)c3ccccc23)c(Br)c1	Peg3 prom inh 90 (no result: PPC-1+TRAIL kill)
O=C(Nc1ncccn1)c1ccc([N+](=O)[O-])o1	none
CC1OC2CC(=O)OC2C2=C1C(=O)c1c(O)cccc1C2=O (stereo not drawn)	Peg3 prom inh 103, HIF-2a block 90, KKLEB tox -83, TRAIL sens C8 94, CF NFkB inh 91 (no result: PPC-1+TRAIL kill)
